Laboratory results from PubChem BioAssay (EPA / NIEHS).
Records with an inconclusive call do not appear. The source made the active and inactive calls. How the source made its calls, unless noted: active means hit-call score of the fitted dose curve at least 0.9, where 1 is the maximum; inactive means score below 0.9.

Legend:
[1] = ATG_PBREM_CIS: Attagene CIS-FACTORIAL HepG2 Assay for human Phenobarbital-responsive Enhancer Module (PBREM) (AID 2282955); details: HepG2 PBREM cis-reporter, Attagene multiplexed transcription; actives raise or lower the signal
How it was run: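 HepG2 cells transiently transfected with multiple cis-regulated reporter units measure endogenous transcription factor activity; 24 h compound exposure. Reporter mRNA quantified by RT-PCR, fluorescent labelling, HpaI digestion and capillary electrophoresis; bidirectional fit versus DMSO.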

[2] = molecular target: Paired box protein Pax-6 (Homo sapiens) (UniProt P26367); assay: ATG_Pax6_CIS: Attagene CIS-FACTORIAL HepG2 Assay for human Paired Box 6 (PAX6) (AID 2282956); details: HepG2 CIS-FACTORIAL PAX6 reporter transcription, RNA readout; actives raise or lower the signal
How it was run: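 Readout: reporter transcript fluorescence after RT-PCR and capillary electrophoresis. Cells: HepG2, transiently transfected with cis-regulated MRTUs. Exposure 24 h. Gain or loss of signal fitted bidirectionally relative to DMSO.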

[3] = ATG_PXRE_CIS: Attagene CIS-FACTORIAL HepG2 Assay for human Pregnane X Receptor Element (PXRE) (AID 2282957); details: HepG2 Attagene CIS-FACTORIAL PXRE reporter, mRNA; actives raise or lower the signal
How it was run: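 Endogenous transcription factor activity in HepG2 was gauged through induction of reporter mRNA driven by a cis-regulating promoter element, sampled 24 h post-treatment. Activity was fitted in both directions against DMSO negative control.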

[4] = ATG_PPRE_CIS: Attagene CIS-FACTORIAL HepG2 Assay for human Peroxisome Proliferator-activated Response Element (PPRE) (AID 2282958); details: HepG2 PPRE cis-element reporter, Attagene transcription factor profiling; actives raise or lower the signal
How it was run: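 HepG2 cells are transiently transfected with multiplexed cis-promoter reporter units to report endogenous PPAR activity. After 24 h dosing, reporter mRNA is read by RT-PCR and capillary electrophoresis. Fitting is bidirectional against DMSO.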

[5] = ATG_RORE_CIS: Attagene CIS-FACTORIAL HepG2 Assay for human RAR-related Orphan Receptor Element (RORE) (AID 2282959); details: HepG2 Attagene cis-factorial RORE reporter, mRNA; actives raise or lower the signal
How it was run: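 HepG2 cells carrying transiently transfected cis-regulated reporter units; RORE-driven reporter mRNA quantified 24 h post-dosing by RT-PCR, 6-FAM primer extension, HpaI digestion and capillary electrophoresis. Bidirectional fit versus DMSO.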

[6] = ATG_Sox_CIS: Attagene CIS-FACTORIAL HepG2 Assay for human SRY-box transcription factor (SOX) (AID 2282960); details: HepG2 Attagene cis-factorial SOX reporter, mRNA; actives raise or lower the signal
How it was run: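 HepG2 cells transiently transfected with multiple cis-regulated reporter units, then dosed for 24 h. Reporter mRNA quantified by RT-PCR, fluorescent labelling, HpaI digestion and capillary electrophoresis; bidirectional fit versus DMSO.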

[7] = molecular target: Transcription factor Sp1 (Homo sapiens) (UniProt P08047); assay: ATG_Sp1_CIS: Attagene CIS-FACTORIAL HepG2 Assay for human Specificity Protein 1 (Sp1) (AID 2282961); details: HepG2 Sp1 cis-reporter transcription, actives raise or lower the signal
How it was run: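 HepG2 cells transiently transfected with multiplexed cis-regulated reporter constructs, chemical exposure 24 h. Reporter mRNA quantified by RT-PCR with capillary electrophoresis; bidirectional fit relative to DMSO.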

[8] = ATG_SREBP_CIS: Attagene CIS-FACTORIAL HepG2 Assay for human Sterol Regulatory Element Binding (SREBP) (AID 2282962); details: HepG2 Attagene cis-factorial SREBP reporter, mRNA; actives raise or lower the signal
How it was run: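 Readout: fluorescent reporter-transcript peaks resolved by capillary electrophoresis after RT-PCR. Cells were human HepG2 carrying transfected cis-promoter reporter constructs, dosed for 24 h. Gain or loss of signal was fitted against DMSO controls.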

[9] = molecular target: Signal transducer and activator of transcription 3 (Homo sapiens) (UniProt P40763); assay: ATG_STAT3_CIS: Attagene CIS-FACTORIAL HepG2 Assay for human Signal Transducer and Activator of Transcription 3 (STAT3) (AID 2282963); details: HepG2, Attagene cis-factorial STAT3 reporter transcription; actives raise or lower the signal
How it was run: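 Uses human liver HepG2 transiently carrying cis-regulated reporter transcription units. Following 24 h dosing, reporter mRNA induction was detected by RT-PCR and capillary electrophoresis, analysed bidirectionally versus DMSO.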

[10] = ATG_TA_CIS: Attagene CIS-FACTORIAL HepG2 Assay for human TA Basal Promoter (AID 2282964); details: HepG2 Attagene CIS-factorial TA basal promoter reporter; actives raise or lower the signal
How it was run: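 Transient MRTU transfection of HepG2 preceded 24 h compound exposure. Reporter mRNA levels were then read by RT-PCR with capillary electrophoresis, and this background-control endpoint was fitted bidirectionally to DMSO.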

[11] = ATG_TCF_b_cat_CIS: Attagene CIS-FACTORIAL HepG2 Assay for human T-Cell-Factor with beta-catenin (TCF/b-cat) (AID 2282965); details: HepG2 TCF/beta-catenin cis-reporter transcription, actives raise or lower the signal
How it was run: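 HepG2 cells transiently transfected with multiple cis-promoter-regulated reporter transcription units, so endogenous transcription factor activity is measured. Reporter mRNA read 24 hours after dosing by RT-PCR, fluorescent labelling and capillary electrophoresis; bidirectional fitting against DMSO.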

[12] = ATG_TAL_CIS: Attagene CIS-FACTORIAL HepG2 Assay for human TAL Basal Promoter (AID 2282966); details: HepG2 Attagene cis-factorial TAL promoter reporter; actives raise or lower the signal;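 further: background control endpoint measuring basal TAL promoter reporter mRNA not a specific factor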
How it was run: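 Endogenous transcription-factor activity is sensed in HepG2 cells through transfected cis-promoter reporter constructs. After 24 h dosing, reporter transcripts are quantified by RT-PCR and capillary electrophoresis. Gain or loss of signal is fitted relative to DMSO.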

[13] = ATG_TGFb_CIS: Attagene CIS-FACTORIAL HepG2 Assay for human Transforming Growth Factor (TGF) (AID 2282967); details: HepG2 Attagene CIS TGFb reporter, mRNA transcription; actives raise or lower the signal
How it was run: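 After a 24-hour incubation with compound, transfected HepG2 cells were lysed for RNA; reporter cDNA was amplified, fluorescently end-labeled and separated by CE. DMSO served as baseline for bidirectional fits.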

[14] = molecular target: Nuclear receptor subfamily 1 group I member 3 (Homo sapiens) (UniProt Q14994); assay: ATG_CAR_TRANS: Attagene TRANS-FACTORIAL HepG2 Assay for human Constitutive Androstane Receptor (CAR) (AID 2282969; active means hit-call score of the fitted dose curve at least 0.9, where 1 is the maximum;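 further: activators raise reporter mRNA above DMSO so AC50 marks induction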); details: HepG2 Attagene TRANS-FACTORIAL CAR reporter
How it was run: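 Steps: transient transfection of HepG2 with multiple GAL4-UAS reporter units; 24 h compound incubation; RNA isolation, RT-PCR, 6-FAM primer extension, HpaI digest; capillary electrophoresis. Gain-of-signal relative to DMSO negative control.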

[15] = molecular target: Estrogen receptor (Homo sapiens) (UniProt P03372); assay: ATG_ERa_TRANS: Attagene TRANS-FACTORIAL HepG2 Assay for human Estrogen Receptor alpha (ERa) (AID 2282970; active means hit-call score of the fitted dose curve at least 0.9, where 1 is the maximum); details: HepG2 Attagene TRANS ERa GAL4 reporter, mRNA
How it was run: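 Transfected HepG2 cells carrying GAL4-UAS-driven reporter units were dosed for 24 hours. Total RNA was reverse-transcribed, reporter sequences PCR-amplified, FAM-labelled, HpaI-digested and resolved by capillary electrophoresis. Increases over DMSO control defined activity.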

[16] = molecular target: X-box-binding protein 1 (Homo sapiens) (UniProt P17861); assay: ATG_Xbp1_CIS: Attagene CIS-FACTORIAL HepG2 Assay for human X-box Binding Protein 1 (XBP1) (AID 2282972); details: HepG2 XBP1 cis-element reporter, Attagene multiplex; actives raise or lower the signal
How it was run: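 Read-out: fluorescent reporter mRNA fragments resolved by capillary electrophoresis after RT-PCR. Human HepG2 liver cells carried transfected cis-promoter reporter units and were exposed to chemicals for 24 hours. Gain or loss of signal fitted relative to DMSO baseline.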

[17] = ATG_VDRE_CIS: Attagene CIS-FACTORIAL HepG2 Assay for human Vitamin D Receptor Element (VDRE) (AID 2282968); details: HepG2 VDRE cis-reporter transcription, actives raise or lower the signal
How it was run: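 Transfected HepG2 reporter cells, chemical treatment 24 h. RNA isolated, cDNA amplified with reporter-specific primers, products analysed by capillary electrophoresis. Endpoint fitted in both directions versus DMSO.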

[18] = molecular target: Steroid hormone receptor ERR1 (Homo sapiens) (UniProt P11474); assay: ATG_ERRa_TRANS: Attagene TRANS-FACTORIAL HepG2 Assay for human Estrogen-Related Receptor alpha (ERRa) (AID 2282971; active means hit-call score of the fitted dose curve at least 0.9, where 1 is the maximum); details: HepG2 Attagene TRANS reporter, ERRa transactivation
How it was run: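 HepG2 cells were transiently transfected with multiple GAL4-UAS reporter units, then dosed with compound for 24 h. Total RNA was reverse-transcribed, reporter cDNA PCR-amplified and fluorescently labelled, and fragments resolved by capillary electrophoresis; induction was compared with DMSO.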

[19] = ATG_M_19_TRANS: Attagene TRANS-FACTORIAL HepG2 Assay for M19 Transcription Factor (Internal Marker) (AID 2282974; active means hit-call score of the fitted dose curve at least 0.9, where 1 is the maximum); details: HepG2 Attagene TRANS-FACTORIAL M19 internal marker reporter
How it was run: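 HepG2 transiently transfected with GAL4-UAS multiplex reporter constructs, exposed 24 h; reporter RNA quantified by RT-PCR, 6-FAM labeling, HpaI digestion and capillary electrophoresis; internal background marker fitted upward versus DMSO.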

X-box-binding protein 1 (Homo sapiens), sequence (P17861 whole entry, looked up, the tested form may be a part): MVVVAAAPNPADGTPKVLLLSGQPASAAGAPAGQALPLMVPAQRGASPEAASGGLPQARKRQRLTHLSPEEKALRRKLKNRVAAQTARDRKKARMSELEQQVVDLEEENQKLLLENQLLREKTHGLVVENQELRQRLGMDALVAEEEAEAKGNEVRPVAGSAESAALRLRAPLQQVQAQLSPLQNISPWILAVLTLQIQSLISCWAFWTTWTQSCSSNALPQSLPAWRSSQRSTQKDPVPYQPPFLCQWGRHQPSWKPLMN
Estrogen receptor (Homo sapiens), sequence (P03372 whole entry, looked up, the tested form may be a part): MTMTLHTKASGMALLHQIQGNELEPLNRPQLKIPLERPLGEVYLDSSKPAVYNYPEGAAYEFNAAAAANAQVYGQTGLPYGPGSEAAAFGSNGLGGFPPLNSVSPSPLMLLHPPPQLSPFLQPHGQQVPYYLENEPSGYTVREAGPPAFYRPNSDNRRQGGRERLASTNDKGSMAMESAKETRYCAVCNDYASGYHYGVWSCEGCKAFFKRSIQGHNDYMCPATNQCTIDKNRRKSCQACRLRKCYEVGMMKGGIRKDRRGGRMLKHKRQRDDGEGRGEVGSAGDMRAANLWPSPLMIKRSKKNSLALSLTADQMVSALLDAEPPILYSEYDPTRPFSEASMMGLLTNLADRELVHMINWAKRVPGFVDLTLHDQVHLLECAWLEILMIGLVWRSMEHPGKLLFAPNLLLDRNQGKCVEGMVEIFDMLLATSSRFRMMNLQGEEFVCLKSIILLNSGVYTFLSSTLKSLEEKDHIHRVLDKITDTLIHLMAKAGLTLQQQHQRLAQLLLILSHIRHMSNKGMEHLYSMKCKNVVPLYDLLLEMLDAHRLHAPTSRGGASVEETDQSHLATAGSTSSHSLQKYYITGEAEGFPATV
Paired box protein Pax-6 (Homo sapiens), sequence (P26367 whole entry, looked up): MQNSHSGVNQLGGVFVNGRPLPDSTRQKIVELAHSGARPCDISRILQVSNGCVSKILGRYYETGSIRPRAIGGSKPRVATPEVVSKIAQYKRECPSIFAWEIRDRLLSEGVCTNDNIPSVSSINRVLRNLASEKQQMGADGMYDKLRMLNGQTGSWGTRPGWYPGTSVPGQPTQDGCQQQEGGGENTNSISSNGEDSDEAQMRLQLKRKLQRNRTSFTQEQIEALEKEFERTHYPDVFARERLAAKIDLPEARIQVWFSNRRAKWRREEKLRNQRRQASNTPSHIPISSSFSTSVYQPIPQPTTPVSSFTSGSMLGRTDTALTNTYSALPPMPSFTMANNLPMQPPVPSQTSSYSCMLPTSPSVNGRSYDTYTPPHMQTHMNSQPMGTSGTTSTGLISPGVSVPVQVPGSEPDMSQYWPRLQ
Signal transducer and activator of transcription 3 (Homo sapiens), sequence (P40763 whole entry, looked up): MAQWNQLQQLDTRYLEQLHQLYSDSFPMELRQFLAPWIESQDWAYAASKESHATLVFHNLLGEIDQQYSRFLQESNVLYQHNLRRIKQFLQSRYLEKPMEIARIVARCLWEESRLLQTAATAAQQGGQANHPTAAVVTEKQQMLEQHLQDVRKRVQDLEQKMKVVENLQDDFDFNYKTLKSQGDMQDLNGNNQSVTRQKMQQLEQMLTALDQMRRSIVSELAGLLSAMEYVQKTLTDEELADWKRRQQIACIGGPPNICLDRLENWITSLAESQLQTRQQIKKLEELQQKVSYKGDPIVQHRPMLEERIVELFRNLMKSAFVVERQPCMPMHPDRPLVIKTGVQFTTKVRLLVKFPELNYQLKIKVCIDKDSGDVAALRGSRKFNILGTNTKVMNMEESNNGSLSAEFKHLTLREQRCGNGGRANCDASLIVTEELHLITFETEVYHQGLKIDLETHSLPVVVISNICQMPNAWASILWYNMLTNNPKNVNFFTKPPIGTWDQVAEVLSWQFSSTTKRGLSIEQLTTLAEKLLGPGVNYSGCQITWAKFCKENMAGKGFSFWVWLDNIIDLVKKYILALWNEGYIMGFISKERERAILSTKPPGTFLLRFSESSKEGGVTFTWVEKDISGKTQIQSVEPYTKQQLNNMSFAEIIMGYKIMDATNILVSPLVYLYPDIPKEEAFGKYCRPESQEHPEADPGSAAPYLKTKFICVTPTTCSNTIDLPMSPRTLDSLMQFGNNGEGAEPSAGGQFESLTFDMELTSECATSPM
Transcription factor Sp1 (Homo sapiens), sequence (P08047 whole entry, looked up): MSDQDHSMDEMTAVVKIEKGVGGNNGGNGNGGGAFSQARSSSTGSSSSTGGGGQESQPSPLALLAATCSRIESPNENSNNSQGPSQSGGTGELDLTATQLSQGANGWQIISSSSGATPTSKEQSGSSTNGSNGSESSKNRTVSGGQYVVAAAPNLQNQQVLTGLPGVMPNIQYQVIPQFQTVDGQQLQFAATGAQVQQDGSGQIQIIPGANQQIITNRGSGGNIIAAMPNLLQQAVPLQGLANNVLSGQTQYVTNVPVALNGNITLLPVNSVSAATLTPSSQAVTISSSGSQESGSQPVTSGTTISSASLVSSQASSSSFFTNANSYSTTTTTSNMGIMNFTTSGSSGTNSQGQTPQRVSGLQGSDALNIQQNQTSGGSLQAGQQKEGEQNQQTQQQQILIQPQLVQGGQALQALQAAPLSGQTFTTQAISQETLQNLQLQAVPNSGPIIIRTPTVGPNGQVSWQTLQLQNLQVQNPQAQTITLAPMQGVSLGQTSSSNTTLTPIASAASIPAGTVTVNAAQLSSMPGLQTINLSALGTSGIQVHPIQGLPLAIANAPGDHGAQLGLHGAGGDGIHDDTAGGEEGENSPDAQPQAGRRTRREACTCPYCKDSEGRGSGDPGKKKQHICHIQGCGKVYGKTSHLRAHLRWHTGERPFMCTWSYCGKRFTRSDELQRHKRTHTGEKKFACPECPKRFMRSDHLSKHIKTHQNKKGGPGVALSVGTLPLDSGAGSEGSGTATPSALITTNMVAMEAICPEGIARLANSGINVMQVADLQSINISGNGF
Steroid hormone receptor ERR1 (Homo sapiens), sequence (P11474 whole entry, looked up, the tested form may be a part): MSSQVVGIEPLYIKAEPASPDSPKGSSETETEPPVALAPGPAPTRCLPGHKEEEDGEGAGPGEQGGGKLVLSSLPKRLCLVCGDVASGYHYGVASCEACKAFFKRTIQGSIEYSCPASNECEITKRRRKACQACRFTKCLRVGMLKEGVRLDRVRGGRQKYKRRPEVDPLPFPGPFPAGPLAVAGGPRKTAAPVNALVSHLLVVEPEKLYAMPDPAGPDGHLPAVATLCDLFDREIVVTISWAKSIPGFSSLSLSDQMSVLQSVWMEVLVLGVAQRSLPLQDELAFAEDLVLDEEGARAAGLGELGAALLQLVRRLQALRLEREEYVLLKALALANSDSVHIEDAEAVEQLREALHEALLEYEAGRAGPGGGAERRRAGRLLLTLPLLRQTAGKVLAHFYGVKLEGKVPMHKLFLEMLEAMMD
Nuclear receptor subfamily 1 group I member 3 (Homo sapiens), sequence (Q14994 whole entry, looked up, the tested form may be a part): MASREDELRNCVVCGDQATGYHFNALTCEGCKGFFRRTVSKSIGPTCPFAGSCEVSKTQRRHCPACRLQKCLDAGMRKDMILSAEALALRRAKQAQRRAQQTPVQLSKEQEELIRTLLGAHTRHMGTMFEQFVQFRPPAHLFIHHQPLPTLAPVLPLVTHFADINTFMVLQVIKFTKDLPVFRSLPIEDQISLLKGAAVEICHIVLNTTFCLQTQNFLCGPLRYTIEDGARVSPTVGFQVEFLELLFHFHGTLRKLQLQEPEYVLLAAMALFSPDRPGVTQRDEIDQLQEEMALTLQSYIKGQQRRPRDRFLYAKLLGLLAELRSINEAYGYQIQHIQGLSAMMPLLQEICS

In the case of CCOC(=O)C(C)OC(=O)c1cc(Oc2ccc(C(F)(F)F)cc2Cl)ccc1[N+](=O)[O-] (stereo unspecified), the AC50 [1] is reported as 19.1 µM (active), the outcome [2] is reported as “inactive” and the AC50 [3] is reported as 7.84 µM (active). The AC50 [4] was 11.7 µM (active), the AC50 [5] was 50 µM (active) and the outcome [6] was “inactive”. The outcome [7] was “inactive”, the AC50 [8] was 19.3 µM (active) and the outcome [9] was “inactive”. For the same molecule, the outcome [10] was “inactive”, the outcome [11] was “inactive” and the outcome [12] was “inactive”. For the same molecule, the outcome [13] was “inactive”, the outcome [14] was “inactive” and the AC50 [15] was 50 µM (active). For the same molecule, the outcome [16] was “inactive”.

In the case of CC(C)N1C(=O)c2ccccc2NS1(=O)=O, the outcome [2] is reported as “inactive”, the AC50 [3] is reported as 12.1 µM (active) and the outcome [4] is reported as “inactive”. For the same molecule, the outcome [5] was “inactive”, the outcome [6] was “inactive” and the outcome [7] was “inactive”. For the same molecule, the AC50 [8] was 50 µM (active), the outcome [9] was “inactive” and the outcome [10] was “inactive”. The outcome [11] was “inactive”, the outcome [12] was “inactive” and the outcome [13] was “inactive”. For the same molecule, the AC50 [17] was 14.9 µM (active), the outcome [15] was “inactive” and the outcome [18] was “inactive”. The outcome [16] was “inactive”.

In the case of COP(=S)(OC)SCn1nnc2ccccc2c1=O, the AC50 [1] is reported as 36.3 µM (active), the outcome [2] is reported as “inactive” and the AC50 [3] is reported as 5.87 µM (active). For the same molecule, the outcome [4] was “inactive”, the AC50 [5] was 31 µM (active) and the outcome [6] was “inactive”. The AC50 [7] was 32.5 µM (active), the AC50 [8] was 19.8 µM (active) and the outcome [9] was “inactive”. The outcome [10] was “inactive”, the outcome [11] was “inactive” and the outcome [12] was “inactive”. The outcome [13] was “inactive”, the AC50 [17] was 10.3 µM (active) and the AC50 [15] was 45.4 µM (active). For the same molecule, the AC50 [16] was 18.7 µM (active) and the outcome [19] was “inactive”.

For CC(C)Nc1nc(Cl)nc(NC(C)C)n1, the outcome [1] was “inactive”, the outcome [2] was “inactive” and the AC50 [3] was 15.3 µM (active). The outcome [4] was “inactive”, the outcome [6] was “inactive” and the outcome [7] was “inactive”. The outcome [8] was “inactive”, the outcome [9] was “inactive” and the outcome [10] was “inactive”. The outcome [11] was “inactive”, the outcome [12] was “inactive” and the outcome [13] was “inactive”. For the same molecule, the outcome [17] was “inactive”, the outcome [14] was “inactive” and the outcome [15] was “inactive”. The outcome [18] was “inactive” and the outcome [16] was “inactive”.

With Nc1c(Cl)c(Cl)nc(C(=O)O)c1Cl the outcome [2] was “inactive”, the AC50 [3] was 69.5 µM (active) and the outcome [4] was “inactive”. For the same molecule, the outcome [5] was “inactive”, the outcome [6] was “inactive” and the outcome [7] was “inactive”. For the same molecule, the outcome [8] was “inactive”, the outcome [9] was “inactive” and the outcome [10] was “inactive”. The outcome [11] was “inactive”, the outcome [12] was “inactive” and the outcome [13] was “inactive”. For the same molecule, the outcome [15] was “inactive”, the outcome [16] was “inactive” and the outcome [19] was “inactive”.
